Screens as filed in PubChem.
Only some compounds are listed: those with a hit (about 2.7% of all), similar ones and a draw of the others.
pPAFAH inh = pPAFAH (human) enzyme inhibition; Q13093; recombinant pPAFAH, FP-rhodamine probe fluorescence polarization; inhibition, % at 3.39 µM; 1.5% of 330,000 active;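 active = inhibition above the mean inhibition across the screen plus 3 SD, cut at about 25% in these data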;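 also: inhibitors block binding of the rhodamine activity-based probe so polarization drops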
PAFAH1B2 inh = PAFAH1B2 (human) inhibition; P68402; recombinant PAFAH1B2, FP-rhodamine activity probe, fluorescence polarization; inhibition, % at 3.39 µM; 1.2% of 340,000 active;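 active = inhibition above the mean of all tested compounds plus 3 SD, cut at about 24% in these data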
Target sequence (P68402 whole entry, looked up): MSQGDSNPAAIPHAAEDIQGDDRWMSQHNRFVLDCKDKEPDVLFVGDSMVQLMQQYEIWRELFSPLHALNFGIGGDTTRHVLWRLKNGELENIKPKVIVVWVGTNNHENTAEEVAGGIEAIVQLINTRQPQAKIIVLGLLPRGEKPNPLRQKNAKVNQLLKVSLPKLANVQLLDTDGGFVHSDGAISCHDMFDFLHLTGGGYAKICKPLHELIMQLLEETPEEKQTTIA
PAFAH1B3 inh = PAFAH1B3 (human) inhibition. recombinant PAFAH1B3, FP-rhodamine probe, fluorescence polarization. inhibition, % at 3.39 µM. 0.28% of 340,000 active;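 active = inhibition above the screen-wide average of all tested compounds plus 3 SD, cut at about 25% in these data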
PAFAH2 FP inh = PAFAH2 (human) inhibition; 0.99% of 340,000 active; recombinant PAFAH2, FP-rhodamine activity probe, fluorescence polarization; inhibition, % at 3.39 µM; Q99487; AID 492956;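 active = inhibition above the mean over all tested compounds plus 3 SD, cut at about 30% in these data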;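 also: inhibitors block probe labeling of enzyme so polarization drops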
TCR CD3 inh = human TCR-CD3 binding inhibition. inhibition, % at 9.4 µM. 0.37% of 360,000 active. TAMRA-labeled TCR probe fluorescence, biochemical. AID 651800; in the data active = inhibition above about 19%;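 also: recombinant mutant TCR 2C K166C tagged with TAMRA read by polarization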
pPAFAH confirm = pPAFAH (human) inhibition, confirmed; recombinant pPAFAH, FP-Rh probe fluorescence polarization; shares compounds with pPAFAH inh; inhibition, % at 3.39 µM; 72% of 2,300 active;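 active = mean inhibition of the triplicate above the hit cutoff set for the earlier primary screen, cut at about 25% in these data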
Numbers stand for hits; i = inactive; nt = no result shown.

SMILES | pPAFAH inh | PAFAH1B2 inh | PAFAH1B3 inh | PAFAH2 FP inh | TCR CD3 inh | pPAFAH confirm
COC(=O)C1=C(Nc2ccccc2NC(=O)c2ccccc2C(=O)O)CSC1 | i | i | i | i | i | nt
CCCc1cc2c(-c3ccccc3)cc(=O)oc2cc1OCc1ccc(C(=O)O)o1 | 54 | i | i | i | i | 48
CC1=Nc2nc(N3CCCCCC3)c(C#N)c3c4c(nc(c23)N1)N(c1ccc2ccccc2c1)C(=O)C4 | 59.1 | i | i | i | nt | i
COc1cc2cccc(OC)c(=O)c2c(O)c1OC | i | i | i | i | i | nt
CN1CCN(CC(=O)N2CCn3c4c(c5cc(C6CCCCC6)ccc53)CCCC42)CC1 (stereo unspecified) | 36.3 | i | i | i | nt | 53.5
CN(Cc1ccccc1F)C(=O)CNC(=O)Cc1cccc2ccccc12 | i | i | i | i | i | nt
Oc1cccc(/C=N/NC(=S)NCCN2CCOCC2)c1O | 41 | i | i | i | i | i
Cc1ccc(NC(=O)CN2C(=O)N/C(=C/c3cccn3-c3ccc(C(=O)O)cc3)C2=O)cc1 | 71 | i | i | 53 | i | 41
O=C(COC(=O)c1ccccc1OCc1ccc(Cl)cc1)NC1CC1 | i | i | i | i | i | nt
CCN(CC)c1ccc(NS(=O)(=O)c2ccc(-c3ccc(=O)[nH]n3)o2)c(C)c1 | 68 | i | i | i | i | 50
C#CCN(Cc1ccco1)C(=O)c1nnc2c3ccccc3n(S(=O)(=O)c3ccccc3)c2n1 | nt | nt | nt | nt | i | nt
COc1cccc(C(=O)N[C@H](C(=O)N2CCC[C@H]2C(=O)NCCc2ccccc2Cl)C(C)C)c1 | nt | nt | nt | nt | i | nt
CNCC(O)C(O)C(O)C(O)CO (stereo unspecified) | i | i | i | i | i | nt
CC(=O)Nc1ccc(S(=O)(=O)N2c3ccc(F)cc3CCC2C)cc1 (stereo unspecified) | i | i | i | i | i | nt
Oc1ccc(-c2csc(-c3ccccc3)n2)cc1O | 45 | i | i | i | i | 59
O=C(Nc1cccc(NC(=O)c2ccccc2Cl)c1)c1ccco1 | i | i | i | i | i | nt
CCCCc1ccc(NC(=O)CSCc2cc(=O)[nH][nH]2)cc1 | 36 | i | i | i | i | i
COc1ccc(OC)c(C2C(C#N)=C(N)Oc3cc(N)ccc32)c1 (stereo unspecified) | 36 | i | i | i | i | i
Cc1onc(-c2ccccc2)c1C(=O)N1CCN(C(=O)C(=O)c2cccc(C(F)(F)F)c2)CC1 | nt | nt | nt | nt | i | nt
C=C(C)Cn1c(-c2ccc(OC)cc2)nc2ccccc21 | 78 | i | i | i | i | i
CCOc1ccccc1C1C(C#N)=C(N)Oc2cc(N)ccc21 (stereo unspecified) | 41 | i | i | i | i | i
COc1ccc(Cl)cc1C(=O)NNC(=O)c1[nH]c(C)c(C(C)=O)c1C | 54.4 | i | i | i | i | i
N#CCC(=O)Nc1ncn(Cc2ccccc2Cl)n1 | 34.6 | i | i | i | i | i
CN1CCN(CCCN2c3ccccc3Sc3ccc(C(F)(F)F)cc32)CC1 | 37 | i | i | i | i | 30
CCCSC1=N/C(=C\C=C\c2ccco2)C(=O)S1 | 45 | i | i | 45 | i | i
SMILES | pPAFAH inh | PAFAH1B2 inh | PAFAH1B3 inh | PAFAH2 FP inh | TCR CD3 inh | pPAFAH confirm
O=C(c1coc(=O)c(Br)c1)N1CCCc2ccccc21 | 43.4 | i | i | i | i | i
O=C(/C(=N/O)c1ccccc1)c1ccccc1 | nt | i | i | i | i | nt
CN1CCN(C(CNC(=O)C(=O)Nc2ccc3c(c2)OCO3)c2ccc(F)cc2)CC1 (stereo unspecified) | i | i | i | i | i | nt
COc1cc(OC)cc(C(=O)OC(C)C(=O)NC2CCCc3ccccc32)c1 (stereo unspecified) | i | i | i | i | i | nt
O=C(NCc1ccccc1)[C@@H]1CCCN1C(=O)[C@H]1CCCN1C(=O)c1ccc(F)cc1 | nt | nt | nt | nt | i | nt
O=C(COc1ccc2cc(-c3ccccc3)c(=O)oc2c1)NCC1CCC(C(=O)O)CC1 (stereo unspecified) | i | i | i | i | i | nt
CC(=O)N(C)c1ccc(C=C2C=Cc3ccccc32)cc1 | nt | i | i | i | i | nt
O=S(=O)(Nc1ccc(Cl)cc1)c1ccc(N2CCOCC2)c(NC(=S)NCCN2CCOCC2)c1 | 58.0 | i | i | i | i | 58.8
